Bioassay records from PubChem.
MOR-DOR ag-1: OPRM1-OPRD1 heterodimerization agonism; P35372+P41143; cells, luminescence; activation, % at 9.3 µM; 340,000 compounds, 0.3% hits
Target sequence (P35372 whole entry, looked up): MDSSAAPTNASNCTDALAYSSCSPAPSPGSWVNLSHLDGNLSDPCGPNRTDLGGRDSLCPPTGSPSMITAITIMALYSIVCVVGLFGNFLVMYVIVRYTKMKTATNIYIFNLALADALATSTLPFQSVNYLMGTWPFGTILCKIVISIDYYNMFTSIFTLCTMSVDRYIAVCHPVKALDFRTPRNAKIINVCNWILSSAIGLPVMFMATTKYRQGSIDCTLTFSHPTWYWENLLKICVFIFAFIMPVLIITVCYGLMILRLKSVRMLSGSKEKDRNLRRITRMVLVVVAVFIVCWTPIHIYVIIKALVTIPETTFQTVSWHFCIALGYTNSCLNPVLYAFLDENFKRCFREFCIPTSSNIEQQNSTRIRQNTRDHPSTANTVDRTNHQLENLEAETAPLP
Target sequence (P41143 whole entry, looked up): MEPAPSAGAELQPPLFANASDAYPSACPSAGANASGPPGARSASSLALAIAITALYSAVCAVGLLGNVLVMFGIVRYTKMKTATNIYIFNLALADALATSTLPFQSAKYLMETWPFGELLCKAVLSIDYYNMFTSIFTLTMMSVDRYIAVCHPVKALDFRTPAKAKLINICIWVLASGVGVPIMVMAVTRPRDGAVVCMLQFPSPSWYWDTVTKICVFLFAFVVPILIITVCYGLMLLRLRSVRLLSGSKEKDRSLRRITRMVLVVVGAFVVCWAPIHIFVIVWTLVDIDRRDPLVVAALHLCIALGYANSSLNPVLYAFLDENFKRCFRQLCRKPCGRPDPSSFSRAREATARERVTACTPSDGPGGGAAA
HTR5A ag ctr: activates human HTR5A in OPRM1-OPRD1 agonist counter-screen | P47898 | AID 504692 | 340,000 compounds, 0.61% hits | HTR5A agonist assay, luminescence, cell-based | activation, % at 9.3 µM; in the data active means activation mostly above about 9.5%, no sharp cut-off; inactive means mostly below about 7.6%
HTR5A inv ag: counter-screen for OPRM1-OPRD1 inverse agonists: human HTR5A inverse agonism; HTR5A cell line, luminescence; AID 504634; inhibition, % at 9.3 µM; P47898; 340,000 compounds, 0.083% hits; in the data active means inhibition mostly above about 23%, no sharp cut-off; inactive means mostly below about 18%
OPRM1-OPRD1 inv: inverse agonists of human mu-delta opioid receptor heterodimerization; P35372+P41143; cell-based MOR-DOR heterodimer luminescence, inverse agonism; inhibition, % at 9.3 µM; 340,000 compounds, 0.21% hits; in the data active means inhibition above about 22%, passing the limit was not always enough
MOR-DOR ag-2: promotes OPRM1-OPRD1 heterodimerization in HTR5A counter-screen | shares compounds with HTR5A ag ctr | U2OS counter-screen cells, complementation luminescence, 3 h | activation, % at 9.3 µM | 800 compounds, 13% hits
HTR5A ag confirm: HTR5A (human) agonism, confirmation; 800 compounds, 17% hits; shares compounds with HTR5A ag ctr; activation, % at 9.3 µM; HTR5A agonist cell assay, luminescence; in the data active means activation above about 17%
A number is an active result; 0 = inactive; - = no result given. Sampled rows, rich in hits. Any-hit rate of the full collection: about 1.1%. Unless noted, no stated cut-off is given here; in the data, active means activation above about 18%; inactive means the rest.

SMILES	MOR-DOR ag-1	HTR5A ag ctr	HTR5A inv ag	OPRM1-OPRD1 inv	MOR-DOR ag-2	HTR5A ag confirm
COC(=O)c1cc(NS(=O)(=O)c2ccc(N3CCOCC3)c(N)c2)cc(C(=O)OC)c1	0	15	0	0	0	0
Cc1ccc(C)c(NC(=O)C(Sc2nc3ccc(C)cc3[nH]2)c2ccccc2)c1 (stereo not given)	0	0	0	0	-	-
Cc1ccc(C2(C)NC(=O)N(CC(=O)NNC(=O)c3cc(C)oc3C)C2=O)cc1 (stereo not given)	0	0	0	0	-	-
CN(C)CCCNC(=O)C[C@H]1C[C@H](C(=O)N2CCCCC2)[C@@]2(C)c3[nH]c4cc(CCC(=O)N(C)C)ccc4c3CCN2C1=O	0	0	0	0	-	-
Fc1ccc(CN2CCN(C(c3ccccc3)c3ccccc3)CC2)cc1	0	0	0	0	-	-
Nc1cc(C(F)(F)F)ccc1C(=O)O	0	0	0	0	-	-
CCc1ccc(-c2cc(C(=O)Nc3ccc(S(=O)(=O)NC(C)=O)cc3)c3ccccc3n2)cc1	0	21	0	0	0	0
NS(=O)(=O)c1ccc(NC(=O)Cn2ncc3c2-c2ccccc2OC3)cc1	0	19	0	0	0	0
O=S(=O)(N/N=C\C=C\c1ccccc1)c1ccc(Cl)cc1	0	28	0	0	0	43
O=C(NCCc1c[nH]c2ccccc12)C(=O)NCC1OCCN1S(=O)(=O)c1ccc(F)cc1 (stereo not given)	0	0	0	0	-	-
CCN=c1scc(-c2cccs2)n1/N=C/c1cc(OC)ccc1O	0	0	0	0	-	-
Cc1ccc(C)c(S(=O)(=O)N/N=C/c2ccc(F)cc2)c1	0	15	0	0	0	0
CCOc1ccccc1NC(=S)N(CCOC)C1CCN(C(C)=O)CC1	0	15	0	0	0	0
CCOC(=O)N1CCN(c2c(NCCCN(C)c3ccccc3)c(=O)c2=O)CC1	0	0	0	0	-	-
Cc1ccc(C(=O)NNc2ncnc3c2cnn3C)cc1	0	0	0	0	-	-
COC(=O)C1CCN(C(=O)C2CC(=O)N(c3ccc(C)c(Cl)c3)C2)CC1 (stereo not given)	0	0	0	0	-	-
CCCOc1ccccc1/C=C1\SC(N2CCCCC2)=NC1=O	0	16	0	0	0	24
CCC(=O)c1ccc(OCC(O)CNC(C)c2ccccc2)cc1 (stereo not given)	0	0	0	0	-	-
Cc1ccc(S(=O)(=O)N2CCN(C)CC2)c2nsnc12	0	0	0	0	-	-
O=C(Nc1ccc2c(c1)CCC2)c1ccc(Cl)nc1	0	0	0	0	-	-
CCn1c(N2CCN(C(=S)NCCc3ccccc3)CC2)nc2ccccc21	0	31	0	0	0	30
CC(CCc1ccccc1)NC(=O)CCNC(=O)c1ccccc1Cl (stereo not given)	0	0	0	0	-	-
O=[N+]([O-])c1ccc(S(=O)(=O)N/N=C/c2ccc3c(c2)OCO3)cc1	0	0	0	0	-	-
Cc1onc(-c2ccccc2)c1C(=O)N/N=C/c1ccc([N+](=O)[O-])c(O)c1	0	20.3	0	0	0	0
COc1ccccc1NCC(=O)N/N=C(\C)c1ccc(Br)s1	0	46	0	0	0	36
SMILES	MOR-DOR ag-1	HTR5A ag ctr	HTR5A inv ag	OPRM1-OPRD1 inv	MOR-DOR ag-2	HTR5A ag confirm
O=C(CSc1ccc(-c2ccc(F)cc2)nn1)NCc1ccco1	0	19	0	0	0	0
Cc1nn(-c2ccccc2)c(Cl)c1C(=O)NCCN(C)C	0	15	0	0	0	0
COc1ccc(NC(=O)C2CCCN(CCCc3ccccc3)C2)cc1OCC(C)C (stereo not given)	0	16	0	0	0	0
COc1ccc(Cl)cc1NC(=O)NCc1ccccn1	0	17	0	0	0	0
Cc1ccc(C2=NN(C(=O)CCl)C(c3cccs3)C2)o1 (stereo not given)	0	16	0	0	21	17
COc1ccc([C@@H]2C[C@@H](c3ccccc3)Oc3cc(C)cc(C)c32)cc1	0	25	0	0	0	0
CCn1c(N2CCN(S(=O)(=O)c3ccc(Cl)cc3)CC2)nc2ccccc21	0	16	0	0	0	0
Cc1sc2ncnc(N3CCCCC3C)c2c1C (stereo not given)	0	0	0	0	-	-
O=C(CSc1nnc(-c2cccnc2)o1)Nc1nccs1	0	0	0	0	-	-
COc1cc2c(cc1NC(=O)C(C)N1CCN(S(=O)(=O)c3ccc(C)c(C)c3)CC1)oc1ccccc12 (stereo not given)	0	0	0	0	-	-
Cc1nc2cc(NC(=O)N3c4ccccc4CC3C)ccc2n1C (stereo not given)	0	22.4	0	0	0	24.4
O=C(Nc1ccccc1)c1ncoc1-c1ccc(Cl)cc1	0	19.3	0	0	0	0
Cc1cccc(CSCCNC(=O)COc2ccc(Cl)cc2)c1	0	14	0	0	0	0
Cc1cc(C)c(NC(=O)COC(=O)c2ccncc2)c(C)c1	0	0	0	0	-	-
CSc1nnc(SCC(=O)Nc2ccc3[nH]c(=O)[nH]c3c2)s1	0	0	0	0	-	-
CC1(NC(=O)CCc2ccccc2)CCN(CCCc2ccccc2)C1=O (stereo not given)	0	0	0	0	-	-
NC(=O)COC(=O)c1ccc(S(=O)(=O)N2CCCCCC2)cc1	0	0	0	0	-	-
COc1ccc(NC(=S)NCCc2c[nH]c3ccccc23)c(OC)c1	0	0	0	0	-	-
Cc1nc(NC(=O)CSc2ccc(-c3nc4ccccc4[nH]3)cn2)sc1C	0	17	0	0	0	0
COCCn1c(N)c(Sc2ccc(C)cc2)c(=O)[nH]c1=O	0	0	0	0	-	-
O=C(/C=C/c1cccc(F)c1)OCC(=O)N1CCc2ccccc21	0	18	0	0	0	0
COc1ccc(NC(=O)C(=O)NCCCO)cc1Cl	0	0	0	0	-	-
CCc1cc[n+](-c2nc3ccccc3nc2C(=C=[N-])C#N)cc1	0	16	0	0	0	0
CCCCN(CC)C(=O)c1cc2c(=O)[nH]c3ccc(C)cc3c2s1	0	0	0	0	-	-
COc1cc(OC)cc(C(=O)Nc2nnc(NC(=S)Nc3ccccc3)s2)c1	0	15	0	0	0	0
SMILES	MOR-DOR ag-1	HTR5A ag ctr	HTR5A inv ag	OPRM1-OPRD1 inv	MOR-DOR ag-2	HTR5A ag confirm
O=C(O)C1(S(=O)(=O)CCC(F)=C(F)F)CC1	0	0	0	0	-	-
COc1ccc(NC(=S)NCCc2c[nH]c3ccc(OC)cc23)c(OC)c1	0	16	0	0	0	0
Cc1ccc2c(c1)Oc1ccc(NC(=O)CCl)cc1C(=O)N2	0	15	0	0	0	0
CCn1c(SC(C)C(=O)NC2CCCC2)nc2cc(S(N)(=O)=O)ccc21 (stereo not given)	0	0	0	0	-	-
COc1ccc(C(=O)NCc2cnn(C)c2C)cc1OC1CCN(C(C)C)CC1	0	0	0	0	-	-
CCn1c(=NC(=O)c2ccco2)sc2cccc(F)c21	0	20.2	0	0	0	0
COc1ccc(CN(C(=O)CSc2nnc(-c3c[nH]c4ccccc34)o2)c2ccc(F)cc2)cc1OC	0	16.0	0	0	27.2	0
O=C(CNc1ccccc1F)Nc1cccc(S(=O)(=O)N2CCCCC2)c1	0	0	0	0	-	-
CCN(CCCNC(=O)C1CCCN(S(=O)(=O)CC)C1)c1cccc(C)c1 (stereo not given)	0	0	0	0	-	-
CCn1c(N2CCN(C(=S)NCC(C)C)CC2)nc2ccccc21	0	0	0	0	-	-
O=C1Nc2c(Br)cccc2C1=O	0	0	0	0	-	-
Nc1ccc(-c2n[nH]c(=O)c3ccccc23)cc1N	0	21.2	0	0	0	0
CS(=O)(=O)c1ccc(-c2sc3ccccc3c2C(=O)N2CCN(c3ccc(F)cc3)CC2)cc1	0	0	0	0	-	-
